In publication PMC9911399, “Two distinct binding modes provide the RNA-binding protein RbFox with extraordinary sequence specificity”:
Numbering of substitutions follows the chain as printed; changes in the protein carry UniProt numbers. Over roughly 16,000 sequences, “ka relative to ugcaugu” has its median near 0.096; the highest 2% begin near 0.35. The sample as a whole holds a higher share of the highest values than the screen did.

T1: RBFOX1 RRM RbFoxmut (Fox-RRM*) (Homo sapiens, UniProt Q9NWB1 109-208, R118D;E147R;N151S;E152T)
T1 sequence: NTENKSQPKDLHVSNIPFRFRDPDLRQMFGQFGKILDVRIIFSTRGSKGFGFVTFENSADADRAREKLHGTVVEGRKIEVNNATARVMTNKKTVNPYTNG

B1: ACCUUAA (DNA:RNA)
RNA: GGGAGACCGGAAUUCAGAUUGUCCACCUUAAUUAAAUCCCGUCGUAGCCACCA
DNA 1: CAATCTGAATTCCGGTCTCCC
DNA 2: TGGTGGCTACGACGGGATT
B2: CCCGCAU (DNA:RNA)
RNA: B1 RNA with A25C, U28G, U29C, A31U
DNA 1: CAATCTGAATTCCGGTCTCCC
DNA 2: TGGTGGCTACGACGGGATT
B3: CUUCACC (DNA:RNA)
RNA: GGGAGACCGGAAUUCAGAUUGUCCCUUCACCUUAAAUCCCGUCGUAGCCACCA
DNA 1: CAATCTGAATTCCGGTCTCCC
DNA 2: TGGTGGCTACGACGGGATT
B4: CGAGUAU (DNA:RNA)
RNA: B1 RNA with A25C, C26G, C27A, U28G, A31U
DNA 1: CAATCTGAATTCCGGTCTCCC
DNA 2: TGGTGGCTACGACGGGATT
B5: UGGUUGG (DNA:RNA)
RNA: B1 RNA with A25U, C26G, C27G, A30G, A31G
DNA 1: CAATCTGAATTCCGGTCTCCC
DNA 2: TGGTGGCTACGACGGGATT
B6: UGGUUUU (DNA:RNA)
RNA: B1 RNA with A25U, C26G, C27G, A30U, A31U
DNA 1: CAATCTGAATTCCGGTCTCCC
DNA 2: TGGTGGCTACGACGGGATT
B7: CCCCUGG (DNA:RNA)
RNA: B1 RNA with A25C, U28C, A30G, A31G
DNA 1: CAATCTGAATTCCGGTCTCCC
DNA 2: TGGTGGCTACGACGGGATT
B8: CUGGUUG (DNA:RNA)
RNA: B3 RNA with U27G, C28G, A29U, C30U, C31G
DNA 1: CAATCTGAATTCCGGTCTCCC
DNA 2: TGGTGGCTACGACGGGATT
B9: UGUUUGG (DNA:RNA)
RNA: B1 RNA with A25U, C26G, C27U, A30G, A31G
DNA 1: CAATCTGAATTCCGGTCTCCC
DNA 2: TGGTGGCTACGACGGGATT
B10: UGGUUUC (DNA:RNA)
RNA: B1 RNA with A25U, C26G, C27G, A30U, A31C
DNA 1: CAATCTGAATTCCGGTCTCCC
DNA 2: TGGTGGCTACGACGGGATT
B11: UGGUUCC (DNA:RNA)
RNA: B1 RNA with A25U, C26G, C27G, A30C, A31C
DNA 1: CAATCTGAATTCCGGTCTCCC
DNA 2: TGGTGGCTACGACGGGATT
B12: UGGUUUG (DNA:RNA)
RNA: B1 RNA with A25U, C26G, C27G, A30U, A31G
DNA 1: CAATCTGAATTCCGGTCTCCC
DNA 2: TGGTGGCTACGACGGGATT
B13: GUCCUGG (DNA:RNA)
RNA: B1 RNA with A25G, C26U, U28C, A30G, A31G
DNA 1: CAATCTGAATTCCGGTCTCCC
DNA 2: TGGTGGCTACGACGGGATT
B14: UGGUUGU (DNA:RNA)
RNA: B1 RNA with A25U, C26G, C27G, A30G, A31U
DNA 1: CAATCTGAATTCCGGTCTCCC
DNA 2: TGGTGGCTACGACGGGATT
B15: UGGUGGU (DNA:RNA)
RNA: B1 RNA with A25U, C26G, C27G, U29G, A30G, A31U
DNA 1: CAATCTGAATTCCGGTCTCCC
DNA 2: TGGTGGCTACGACGGGATT
B16: UGGUUCG (DNA:RNA)
RNA: B1 RNA with A25U, C26G, C27G, A30C, A31G
DNA 1: CAATCTGAATTCCGGTCTCCC
DNA 2: TGGTGGCTACGACGGGATT
B17: CUACGGU (DNA:RNA)
RNA: B3 RNA with U27A, A29G, C30G, C31U
DNA 1: CAATCTGAATTCCGGTCTCCC
DNA 2: TGGTGGCTACGACGGGATT
B18: CUCUAUU (DNA:RNA)
RNA: B3 RNA with U27C, C28U, C30U, C31U
DNA 1: CAATCTGAATTCCGGTCTCCC
DNA 2: TGGTGGCTACGACGGGATT
B19: UGCCUAC (DNA:RNA)
RNA: B1 RNA with A25U, C26G, U28C, A31C
DNA 1: CAATCTGAATTCCGGTCTCCC
DNA 2: TGGTGGCTACGACGGGATT
B20: GGCUUCC (DNA:RNA)
RNA: B1 RNA with A25G, C26G, A30C, A31C
DNA 1: CAATCTGAATTCCGGTCTCCC
DNA 2: TGGTGGCTACGACGGGATT

What follows are binders tested against T1, RBFOX1 RRM RbFoxmut (Fox-RRM*) (assay: EMSA; HiTS-Eq, 1 nM pool, 10 min; buffer printed only for the single-RNA assays: 10 mM Tris pH 7.5, 150 mM NaCl, 3.4 mM EDTA, 0.001% NP-40, 30 C). Conditions: tags: His6 N-terminal (pET28a); label: 5' 32P.
Procedure, shortened: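 Relative association constants, normalised to the cognate motif, were derived by comparing read counts of each RNA species with those of the control reaction. The RNA sequenced was the free fraction, separated by 8% native PAGE after a 10 min equilibration in 50 µL of 1 nM 5′-radiolabelled RNA (7 randomized nucleotides) with increasing concentrations of purified wild-type or mutant RbFox RRM.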

| Binder | binding signal |
| --- | --- |
| B1 | 0.129 KA relative to UGCAUGU |
| B2 | 0.0703 KA relative to UGCAUGU |
| B3 | 0.0684 KA relative to UGCAUGU |
| B4 | 0.143 KA relative to UGCAUGU |
| B5 | 0.309 KA relative to UGCAUGU |
| B6 | 0.0956 KA relative to UGCAUGU |
| B7 | 0.0629 KA relative to UGCAUGU |
| B8 | 0.458 KA relative to UGCAUGU |
| B9 | 0.302 KA relative to UGCAUGU |
| B10 | 0.183 KA relative to UGCAUGU |
| B11 | 0.157 KA relative to UGCAUGU |
| B12 | 0.874 KA relative to UGCAUGU |
| B13 | 0.075 KA relative to UGCAUGU |
| B14 | 0.396 KA relative to UGCAUGU |
| B15 | 0.161 KA relative to UGCAUGU |
| B16 | 0.492 KA relative to UGCAUGU |
| B17 | 0.0878 KA relative to UGCAUGU |
| B18 | 0.107 KA relative to UGCAUGU |
| B19 | 0.105 KA relative to UGCAUGU |
| B20 | 0.142 KA relative to UGCAUGU |
